About 7,900 targets were measured; listed, in parts, are those with a hit and a random draw of the rest. About 0.6% of all pairs of compound and target were hits.
Assays:
Test in all cases: log2 fold change, soluble protein after heating vs DMSO (PISA); higher = thermal stabilisation; K562 cells, 10 uM, 30 min; active = over 0.2 and 3.5 SD of the protein, either way, in both replicates (recomputed)
[1] = compound: CC[C@@H]1C(=O)N(C)c2cnc(Nc3ccc(C(=O)NC4CCN(C)CC4)cc3OC)nc2N1C1CCCC1
Method in brief: (§1)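 For each measurement, 10 μM compound was applied for 30 min to K562 cells at 2×10^6 cells/mL. Aliquots were heated for 3 min across 48°C-58°C, pooled, and extracted in PBS with 0.5% NP-40 at 4°C; the supernatant after 21,000xg for 90 min was soluble protein. This was quantified by TMTpro 16plex LC-MS/MS with channel sums equalised, and thermal stability was reported relative to control samples from duplicates, on a log2 fold-change scale.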

[2] = compound: CC[C@@H]1C(=O)N(C)c2cnc(Nc3ccc(C(=O)N[C@H]4CC[C@H](N5CCN(CC6CC6)CC5)CC4)cc3OC)nc2N1C(C)C [volasertib]
Method in brief: as §1

[3] = compound: CC[C@H](C)N1C=C(C2=C(C=C(C=C21)C3=CN=C(C=C3)N4CCNCC4)C(=O)NCC5=C(C=C(NC5=O)C)C)C
Method in brief: as §1

[4] = compound: CC[C@H](C)[C@@H](C(=O)N[C@@H]([C@@H](C)O)C(=O)N[C@@H](CC(C)C)C(=O)[C@]1(CO1)C)NC(=O)[C@H]([C@@H](C)CC)N(C)C(=O)C [epoxomicin]
Method in brief: as §1

[5] = compound: CCn1c(C(=O)N(C2CC2)C2CC2)cc2c3c(ncn3C)c(Nc3cc(C)n(C)n3)nc21
Method in brief: as §1

[6] = compound: CCn1cc(-c2ccnc3[nH]c(-c4cccc(CN(C)C)c4)cc23)c(-c2ccc(NC(=O)N(C)C)cc2)n1
Method in brief: as §1

[7] = compound: CN(C)CC(=O)Nc1ccc2[nH]c(=O)c3ccccc3c2c1
Method in brief: as §1

[8] = compound: CN(CCOC1=CC=C(C=C1)C[C@H]2C(=O)NC(=O)S2)C3=CC=CC=N3 (racemic) [rosiglitazone]
Method in brief: as §1

[9] = compound: CN1C2=C(C3=C1C(=O)N(N=C3)CC4=CC(=CC=C4)N)SC(=C2)S(=O)C
Method in brief: as §1

[10] = compound: CN1CCC(CNc2ccc3ncc(-c4cccc(OC(F)(F)F)c4)n3n2)CC1
Method in brief: as §1

[11] = compound: CN1CCN(CCOc2cc(OC3CCOCC3)c3c(Nc4c(Cl)ccc5c4OCO5)ncnc3c2)CC1 [saracatinib]
Method in brief: as §1

[12] = compound: CN1CCN(c2nc(C3=C(c4c[nH]c5ccccc45)C(=O)NC3=O)c3ccccc3n2)CC1 [sotrastaurin]
Method in brief: as §1

[13] = compound: CN1CC[C@H](c2c(O)cc(O)c3c(=O)cc(-c4ccccc4Cl)oc23)[C@H](O)C1 [alvocidib]
Method in brief: as §1

[14] = compound: CN1CCc2c(c3ccccc3n2Cc2ccc(C(=O)NO)cc2)C1 [Tubastatin A]
Method in brief: as §1

[15] = compound: CNC(=O)C1=CC=CC=C1NC2=NC(=NC=C2Cl)NC3=C(C=C(C=C3)N4CCOCC4)OC
Method in brief: as §1

[16] = compound: CNC(=O)c1ccc(Nc2ncc(C(F)(F)F)c(NCc3nccnc3N(C)S(C)(=O)=O)n2)cc1 [defactinib]
Method in brief: as §1

[17] = compound: CNCc1ccc(-c2[nH]c3cc(F)cc4c3c2CCNC4=O)cc1 [rucaparib]
Method in brief: as §1

[18] = compound: CNc1nc(-c2ccc3c(N)n[nH]c3c2)cc(N2C[C@@H](C(=O)NC3CCCCC3)CC[C@H]2C)n1
Method in brief: as §1

[19] = compound: COC(=O)N[C@@H](C)CNc1nccc(-c2cn(C(C)C)nc2-c2cc(Cl)cc(NS(C)(=O)=O)c2F)n1 [encorafenib]
Method in brief: as §1

[20] = compound: COC(=O)[C@H](CCSC)NC(=O)C1=C(C=C(C=C1)NC[C@H](CS)N)C2=CC=CC=C2
Method in brief: as §1

Measured: log2 fold change

FMC1 (UniProt Q96HJ9)
inactive: [1] 0.04 | [2] 0.102 | [3] -0.039 | [4] 0.059 | [5] -0.102 | [6] 0.046 | [7] -0.057 | [8] 0.044 | [9] -0.01 | [10] -0.02 | [11] 0.139 | [12] 0.09 | [13] 0.026 | [14] 0.034 | [15] 0.113 | [16] -0.056 | [17] -0.023 | [18] -0.071 | [19] -0.105 | [20] 0.051

HEXB (UniProt P07686)
inactive: [3] -0.013 | [4] -0.006 | [5] 0.031 | [6] 0.019 | [7] 0 | [8] -0.008 | [9] -0.047 | [11] 0 | [12] 0.029 | [13] -0.004 | [14] -0.101 | [15] 0.017 | [16] -0.002 | [17] -0.078 | [18] -0.033 | [19] 0.01 | [20] -0.001
active: [1] -0.426 | [2] -0.396 | [10] -0.563

FOXK1 (UniProt P85037)
Sequence of UniProt P85037 (P85037 whole entry, looked up): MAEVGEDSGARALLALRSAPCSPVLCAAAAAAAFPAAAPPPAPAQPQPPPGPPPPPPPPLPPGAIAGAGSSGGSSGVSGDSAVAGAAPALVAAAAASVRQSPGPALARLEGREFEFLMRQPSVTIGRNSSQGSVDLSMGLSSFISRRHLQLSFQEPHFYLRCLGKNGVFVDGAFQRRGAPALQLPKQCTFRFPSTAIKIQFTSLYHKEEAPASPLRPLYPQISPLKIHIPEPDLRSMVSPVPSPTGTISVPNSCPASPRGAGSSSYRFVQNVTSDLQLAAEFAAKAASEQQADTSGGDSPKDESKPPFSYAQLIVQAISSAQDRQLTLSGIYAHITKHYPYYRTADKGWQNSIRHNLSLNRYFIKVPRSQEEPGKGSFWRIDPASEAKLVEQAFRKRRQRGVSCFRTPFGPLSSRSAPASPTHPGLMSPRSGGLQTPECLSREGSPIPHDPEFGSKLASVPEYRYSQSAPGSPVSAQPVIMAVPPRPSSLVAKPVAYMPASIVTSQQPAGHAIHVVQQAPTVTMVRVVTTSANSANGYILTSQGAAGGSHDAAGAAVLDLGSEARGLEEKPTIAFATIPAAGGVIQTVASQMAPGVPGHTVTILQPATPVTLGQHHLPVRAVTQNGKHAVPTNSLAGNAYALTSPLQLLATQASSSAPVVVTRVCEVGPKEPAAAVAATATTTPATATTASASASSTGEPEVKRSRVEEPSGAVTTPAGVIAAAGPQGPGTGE
active: [12] -1.37 | [13] -1.01
inactive: [1] 0.429 | [2] -0.017 | [3] 0.035 | [4] 0.027 | [5] -0.094 | [6] 0.041 | [7] -0.001 | [8] -0.077 | [9] -0.289 | [10] 0.456 | [11] 0.214 | [14] -0.112 | [15] 0.2 | [16] -0.941 | [17] -0.759 | [18] 0.615 | [19] 0.054 | [20] -0.111

GSTM4 (UniProt Q03013)
Sequence of UniProt Q03013 (Q03013 whole entry, looked up): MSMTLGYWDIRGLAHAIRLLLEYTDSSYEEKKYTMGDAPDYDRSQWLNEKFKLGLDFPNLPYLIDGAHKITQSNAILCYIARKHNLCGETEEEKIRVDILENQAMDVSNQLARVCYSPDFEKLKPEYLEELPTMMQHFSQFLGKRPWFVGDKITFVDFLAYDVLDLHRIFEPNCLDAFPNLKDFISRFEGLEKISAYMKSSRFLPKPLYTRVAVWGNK
active: [17] -0.385
inactive: [1] 0.202 | [2] 0.095 | [3] 0.039 | [4] -0.009 | [5] 0.036 | [6] -0.063 | [7] 0.025 | [8] -0.24 | [9] -0.054 | [10] -0.182 | [11] -0.106 | [12] -0.066 | [13] -0.065 | [14] -0.044 | [15] 0.003 | [16] -0.086 | [18] 0.06 | [19] -0.238 | [20] 0.093

ICAM1 (UniProt P05362)
Sequence of UniProt P05362 (P05362 whole entry, looked up): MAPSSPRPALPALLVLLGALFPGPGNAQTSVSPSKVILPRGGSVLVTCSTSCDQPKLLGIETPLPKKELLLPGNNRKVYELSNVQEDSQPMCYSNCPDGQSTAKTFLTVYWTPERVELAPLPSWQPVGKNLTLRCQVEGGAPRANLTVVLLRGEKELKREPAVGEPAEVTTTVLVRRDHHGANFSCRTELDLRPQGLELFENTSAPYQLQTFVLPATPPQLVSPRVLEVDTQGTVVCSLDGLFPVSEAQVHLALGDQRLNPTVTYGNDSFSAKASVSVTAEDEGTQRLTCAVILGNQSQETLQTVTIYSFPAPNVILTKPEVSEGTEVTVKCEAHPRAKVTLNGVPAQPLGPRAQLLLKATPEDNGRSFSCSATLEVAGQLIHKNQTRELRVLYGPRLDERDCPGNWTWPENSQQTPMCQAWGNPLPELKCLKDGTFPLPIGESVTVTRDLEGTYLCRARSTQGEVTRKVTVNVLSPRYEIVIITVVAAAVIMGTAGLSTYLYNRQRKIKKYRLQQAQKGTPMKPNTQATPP
active: [10] 0.223
inactive: [1] 0.155 | [2] 0.078 | [3] -0.028 | [4] 0.008 | [5] -0.02 | [6] 0.012 | [7] -0.039 | [8] -0.002 | [9] -0.073 | [11] 0.035 | [12] 0.07 | [13] -0.004 | [14] -0.03 | [15] -0.073 | [16] -0.026 | [17] 0.049 | [18] 0.099 | [19] -0.004 | [20] 0.043

FBXO42 (UniProt Q6P3S6)
inactive: [1] 0.093 | [2] 0.011 | [3] 0.028 | [4] 0.056 | [5] -0.031 | [6] 0.002 | [7] -0.019 | [8] 0.027 | [9] 0.032 | [10] 0.021 | [11] -0.032 | [12] 0.051 | [13] -0.107 | [14] 0 | [15] -0.067 | [16] -0.165 | [17] -0.073 | [18] 0.139 | [19] 0.03 | [20] 0.012

HMGCR isoform 3 (UniProt P04035)
Sequence of UniProt P04035 (P04035 whole entry, looked up): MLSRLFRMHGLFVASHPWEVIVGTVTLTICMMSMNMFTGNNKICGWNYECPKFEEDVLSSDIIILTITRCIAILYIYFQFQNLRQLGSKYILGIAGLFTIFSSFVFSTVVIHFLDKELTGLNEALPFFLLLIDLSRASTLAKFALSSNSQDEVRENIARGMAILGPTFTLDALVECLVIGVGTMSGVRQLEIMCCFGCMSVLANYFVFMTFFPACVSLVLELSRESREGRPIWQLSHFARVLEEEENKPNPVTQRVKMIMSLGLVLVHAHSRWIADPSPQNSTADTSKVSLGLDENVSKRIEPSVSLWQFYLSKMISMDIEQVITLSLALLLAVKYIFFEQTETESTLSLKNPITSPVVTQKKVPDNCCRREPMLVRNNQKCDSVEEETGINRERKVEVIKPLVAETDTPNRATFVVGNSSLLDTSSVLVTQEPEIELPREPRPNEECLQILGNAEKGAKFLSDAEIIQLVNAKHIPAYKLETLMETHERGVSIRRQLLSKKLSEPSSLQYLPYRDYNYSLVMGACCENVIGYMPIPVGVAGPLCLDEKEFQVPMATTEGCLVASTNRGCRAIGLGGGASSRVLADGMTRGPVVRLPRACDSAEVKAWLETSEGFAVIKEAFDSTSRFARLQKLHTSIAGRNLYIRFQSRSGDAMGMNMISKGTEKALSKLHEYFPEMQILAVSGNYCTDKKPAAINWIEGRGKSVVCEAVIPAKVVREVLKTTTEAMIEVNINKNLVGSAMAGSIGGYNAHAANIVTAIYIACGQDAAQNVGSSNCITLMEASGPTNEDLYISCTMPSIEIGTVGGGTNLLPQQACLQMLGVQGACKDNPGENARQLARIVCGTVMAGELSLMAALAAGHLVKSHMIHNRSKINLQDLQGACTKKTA
inactive: [1] -0.007 | [2] -0.019 | [3] -0.07 | [5] -0.04 | [6] 0.015 | [7] -0.023 | [8] -0.006 | [9] -0.009 | [10] 0.272 | [11] 0.002 | [12] -0.287 | [13] -0.021 | [15] -0.133 | [16] -0.004 | [17] -0.208 | [18] -0.024 | [19] 0.094 | [20] 0.146
active: [4] 0.356 | [14] 0.33

GINS2 (UniProt Q9Y248)
Sequence of UniProt Q9Y248 (Q9Y248 whole entry, looked up): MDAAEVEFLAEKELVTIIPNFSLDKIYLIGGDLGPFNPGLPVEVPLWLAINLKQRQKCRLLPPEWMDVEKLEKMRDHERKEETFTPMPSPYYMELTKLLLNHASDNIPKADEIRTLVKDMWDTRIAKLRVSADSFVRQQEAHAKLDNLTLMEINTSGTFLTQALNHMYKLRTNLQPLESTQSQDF
inactive: [1] -0.011 | [2] -0.07 | [3] 0.171 | [4] 0.014 | [5] 0.008 | [6] -0.135 | [7] 0.06 | [8] 0.058 | [9] 0.064 | [10] 0.062 | [11] -0.078 | [12] -0.17 | [13] -0.181 | [14] 0.076 | [15] 0.025 | [16] -0.067 | [17] -0.005 | [18] 0.203 | [19] 0.017 | [20] 0.057

GIGYF2 (UniProt Q6Y7W6)
active: [2] -0.52 | [10] -0.221
inactive: [1] -0.093 | [3] 0.02 | [4] 0 | [5] -0.046 | [6] -0.039 | [7] 0.032 | [8] 0.069 | [9] 0.021 | [11] -0.097 | [12] -0.111 | [13] -0.118 | [14] 0.023 | [15] 0.005 | [16] -0.04 | [17] 0.065 | [18] 0.016 | [19] -0.018 | [20] -0.022

HLTF (UniProt Q14527)
Sequence of UniProt Q14527 (Q14527 whole entry, looked up): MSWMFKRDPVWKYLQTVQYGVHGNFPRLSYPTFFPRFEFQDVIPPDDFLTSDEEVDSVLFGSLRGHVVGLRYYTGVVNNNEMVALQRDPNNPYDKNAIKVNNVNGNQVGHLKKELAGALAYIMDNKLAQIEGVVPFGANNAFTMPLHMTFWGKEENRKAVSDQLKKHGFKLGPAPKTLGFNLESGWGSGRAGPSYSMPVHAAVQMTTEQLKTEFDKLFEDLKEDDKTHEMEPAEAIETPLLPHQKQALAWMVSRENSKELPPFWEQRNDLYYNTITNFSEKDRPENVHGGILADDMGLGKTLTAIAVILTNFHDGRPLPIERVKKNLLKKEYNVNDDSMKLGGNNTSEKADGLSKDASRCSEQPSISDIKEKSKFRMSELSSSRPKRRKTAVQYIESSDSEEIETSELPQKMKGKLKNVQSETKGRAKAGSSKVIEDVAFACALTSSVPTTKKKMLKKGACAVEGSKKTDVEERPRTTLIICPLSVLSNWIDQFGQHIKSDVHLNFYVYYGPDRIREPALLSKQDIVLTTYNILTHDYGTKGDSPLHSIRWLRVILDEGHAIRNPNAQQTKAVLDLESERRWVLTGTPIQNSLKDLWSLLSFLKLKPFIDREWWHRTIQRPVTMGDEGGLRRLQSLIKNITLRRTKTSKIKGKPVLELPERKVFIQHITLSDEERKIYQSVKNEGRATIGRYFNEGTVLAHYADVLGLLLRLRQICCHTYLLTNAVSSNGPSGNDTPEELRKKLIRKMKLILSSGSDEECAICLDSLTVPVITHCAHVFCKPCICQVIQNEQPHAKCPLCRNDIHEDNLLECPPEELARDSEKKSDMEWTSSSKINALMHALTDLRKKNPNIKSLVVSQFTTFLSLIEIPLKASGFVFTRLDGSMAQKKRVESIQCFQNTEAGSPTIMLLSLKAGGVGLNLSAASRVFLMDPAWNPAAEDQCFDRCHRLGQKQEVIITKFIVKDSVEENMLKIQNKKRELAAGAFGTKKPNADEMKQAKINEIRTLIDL
inactive: [1] -0.063 | [2] -0.178 | [3] 0.017 | [4] 0.158 | [5] -0.025 | [6] -0.113 | [7] 0.056 | [8] 0.025 | [9] -0.009 | [10] 0.201 | [11] -0.012 | [12] 0.019 | [13] -0.036 | [14] 0.081 | [15] -0.03 | [16] -0.122 | [17] -0.033 | [18] -0.074 | [19] -0.195 | [20] -0.027

IDH3A (UniProt P50213)
Sequence of UniProt P50213 (P50213 whole entry, looked up): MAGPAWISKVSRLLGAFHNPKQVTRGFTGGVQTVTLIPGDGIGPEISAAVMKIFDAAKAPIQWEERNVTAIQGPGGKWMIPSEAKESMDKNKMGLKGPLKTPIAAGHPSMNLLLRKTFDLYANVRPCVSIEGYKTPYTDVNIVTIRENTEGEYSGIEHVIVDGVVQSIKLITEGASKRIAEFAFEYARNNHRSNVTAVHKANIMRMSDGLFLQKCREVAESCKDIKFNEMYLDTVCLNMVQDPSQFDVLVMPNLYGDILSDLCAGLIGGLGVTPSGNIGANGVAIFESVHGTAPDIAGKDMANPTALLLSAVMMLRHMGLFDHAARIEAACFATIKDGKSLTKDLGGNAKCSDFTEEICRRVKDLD
inactive: [1] -0.031 | [2] -0.01 | [3] 0.004 | [4] 0.063 | [5] 0 | [6] -0.027 | [7] 0 | [8] 0.008 | [9] -0.064 | [10] 0.033 | [11] -0.004 | [12] 0.008 | [13] -0.056 | [14] -0.058 | [15] -0.026 | [16] -0.023 | [17] -0.031 | [18] -0.026 | [19] -0.01 | [20] 0.002

GLCCI1 (UniProt Q86VQ1)
Sequence of UniProt Q86VQ1 (Q86VQ1 whole entry, looked up): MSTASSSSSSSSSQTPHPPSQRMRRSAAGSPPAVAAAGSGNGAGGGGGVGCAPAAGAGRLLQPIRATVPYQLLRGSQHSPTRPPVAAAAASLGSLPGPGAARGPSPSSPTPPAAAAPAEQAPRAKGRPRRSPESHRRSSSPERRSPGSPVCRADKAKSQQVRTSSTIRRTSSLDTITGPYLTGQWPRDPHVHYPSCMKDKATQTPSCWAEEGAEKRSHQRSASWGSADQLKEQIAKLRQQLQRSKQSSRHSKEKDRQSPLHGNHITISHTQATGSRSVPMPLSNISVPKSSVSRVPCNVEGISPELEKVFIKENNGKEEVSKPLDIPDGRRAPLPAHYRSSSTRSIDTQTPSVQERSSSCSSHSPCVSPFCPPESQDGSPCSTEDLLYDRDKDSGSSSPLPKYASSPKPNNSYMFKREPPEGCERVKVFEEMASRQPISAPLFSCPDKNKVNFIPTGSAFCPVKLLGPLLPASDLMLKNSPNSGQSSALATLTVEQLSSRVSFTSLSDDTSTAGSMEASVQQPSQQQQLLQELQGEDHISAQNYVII
active: [10] -0.328
inactive: [1] -0.048 | [2] 0.108 | [3] 0.15 | [4] -0.022 | [5] 0.087 | [6] 0.088 | [7] -0.035 | [8] -0.053 | [9] -0.023 | [11] -0.017 | [12] -0.016 | [13] 0.002 | [14] 0.082 | [15] -0.057 | [16] -0.072 | [17] 0.087 | [18] -0.063 | [19] 0.026 | [20] -0.051

HHEX (UniProt Q03014)
Sequence of UniProt Q03014 (Q03014 whole entry, looked up): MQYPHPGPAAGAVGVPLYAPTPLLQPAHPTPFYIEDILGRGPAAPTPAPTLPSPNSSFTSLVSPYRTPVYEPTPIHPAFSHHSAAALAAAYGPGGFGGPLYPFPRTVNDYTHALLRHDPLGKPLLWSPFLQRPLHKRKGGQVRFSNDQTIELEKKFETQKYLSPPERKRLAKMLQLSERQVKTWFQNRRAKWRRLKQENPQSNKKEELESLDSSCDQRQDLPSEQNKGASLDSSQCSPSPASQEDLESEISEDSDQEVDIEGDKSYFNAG
inactive: [1] 0.027 | [2] 0.07 | [3] 0.053 | [4] 0.164 | [5] 0.019 | [6] 0.05 | [7] 0.234 | [8] -0.029 | [9] 0.117 | [10] -0.023 | [11] 0.095 | [12] -0.068 | [13] -0.146 | [14] 0.126 | [15] 0.035 | [16] -0.173 | [17] 0.04 | [18] -0.011 | [19] -0.061 | [20] 0.651

HMGN2 (UniProt P05204)
inactive: [1] -0.083 | [2] 0.073 | [3] -0.109 | [4] -0.082 | [5] 0.054 | [6] -0.041 | [7] -0.081 | [8] -0.041 | [9] 0.02 | [10] 0.071 | [11] -0.138 | [12] 0.156 | [13] 0.069 | [14] -0.05 | [15] 0.026 | [16] 0.046 | [17] 0.13 | [18] 0.075 | [19] -0.091 | [20] 0.013

GLUD2 (UniProt P49448)
inactive: [1] 0.13 | [2] 0.252 | [3] 0.068 | [4] -0.07 | [5] 0.034 | [6] -0.219 | [7] 0.021 | [8] 0.002 | [9] -0.022 | [10] 0.071 | [12] 0.056 | [13] -0.017 | [14] -0.016 | [15] 0.051 | [16] 0.008 | [17] 0.003 | [18] 0.178 | [19] -0.117 | [20] -0.042
active: [11] 0.305

FIS1 (UniProt Q9Y3D6)
Sequence of UniProt Q9Y3D6 (Q9Y3D6 whole entry, looked up): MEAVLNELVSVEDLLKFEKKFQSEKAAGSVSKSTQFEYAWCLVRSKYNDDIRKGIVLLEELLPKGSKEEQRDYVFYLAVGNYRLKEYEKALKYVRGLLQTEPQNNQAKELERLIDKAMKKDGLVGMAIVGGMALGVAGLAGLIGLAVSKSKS
inactive: [1] 0.005 | [2] 0.046 | [3] -0.023 | [4] -0.002 | [5] 0.025 | [6] 0.008 | [7] 0.01 | [8] 0.016 | [9] -0.189 | [10] -0.075 | [12] 0.016 | [13] -0.11 | [14] -0.021 | [15] -0.012 | [16] -0.063 | [17] 0.004 | [18] 0.182 | [19] -0.049 | [20] -0.022
active: [11] 0.333

Source: the supplement of paper PMC10849652
